Screening results from PubChem BioAssay.
Only some compounds are listed: those with a hit (about 3.4% of all), similar ones and a draw of the others.
GPR151 ag = human GPR151 activation. Q8TDV0. PathHunter beta-arrestin GPR151 cells, luminescence. activation, % at 11.2 µM. 650,000 compounds, 1% hits; in the data active means activation above about 4.9%;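 further: 0% = median of compound wells and 100% = cells with positive control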
FBW7 activator = human FBW7 E3 ligase activation, primary screen. AlphaScreen FBW7–phospho-cyclin E peptide binding, activator screen. 650,000 compounds, 0.13% hits. normalized activity (activation), % at 26.1 µM. Q969H0. AID 1259310; in the data active means normalized activity above about 1.9%;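 further: purified mutant Fbw7 with reduced substrate affinity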
MITF primary = inhibitors of human MITF; O75030; AlphaScreen MITF homodimerization, bead proximity signal; inhibition, % at 2.6 µM; 650,000 compounds, 0.91% hits; AID 1259374; in the data active means inhibition above about 50%;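 further: 0% = vehicle wells with protein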
Target sequence (O75030 whole entry, looked up): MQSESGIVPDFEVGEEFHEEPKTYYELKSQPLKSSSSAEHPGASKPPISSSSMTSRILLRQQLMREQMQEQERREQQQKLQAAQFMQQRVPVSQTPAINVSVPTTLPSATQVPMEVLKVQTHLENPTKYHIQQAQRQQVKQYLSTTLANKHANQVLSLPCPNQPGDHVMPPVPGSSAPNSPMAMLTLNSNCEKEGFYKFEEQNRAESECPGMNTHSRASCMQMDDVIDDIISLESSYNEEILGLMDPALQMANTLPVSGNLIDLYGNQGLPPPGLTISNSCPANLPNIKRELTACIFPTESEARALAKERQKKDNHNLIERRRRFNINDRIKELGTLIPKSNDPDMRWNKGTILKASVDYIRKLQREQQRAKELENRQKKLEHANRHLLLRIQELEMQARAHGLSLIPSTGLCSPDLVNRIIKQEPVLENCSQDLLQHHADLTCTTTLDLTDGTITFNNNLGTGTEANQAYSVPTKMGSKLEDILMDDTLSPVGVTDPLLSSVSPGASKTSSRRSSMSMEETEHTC
TEAD-YAP block = TEAD-YAP interaction inhibition; inhibition, % at 9.12 µM; 640,000 compounds, 1.4% hits; HEK-TIYL cells, TEAD-Gal4/YAP UAS-luciferase luminescence; in the data active means inhibition above about 32%;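 further: 0% = median of test compound wells and 100% = reference inhibitor wells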
GPR151 confirm = human GPR151 activation, confirmation screen | shares compounds with GPR151 ag | GPR151 PathHunter beta-arrestin cells, luminescence, 90 min; % of EA-reagent control over plate median | activation, % at 11.2 µM | 6,700 tested, under 10 active;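 active means mean percent activation across replicates above the confirmation screen cutoff of 4.91%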
GPR119 ag = GPR119 activation, counter-screen for GPR151 activators; shares compounds with GPR151 ag; GPR119 PathHunter beta-arrestin cells, luminescence, 90 min; 0 = compound-well median, 100 = enzyme-acceptor control; activation, % at 11.2 µM; 6,700 compounds, 0.3% hits; AID 1508611;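 active means mean percent activation in the counterscreen above 29.09%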;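 further: counterscreen on off-target GPR119 to flag nonselective hits from the GPR151 activator screen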
Numbers without * were called inactive; . = no result given.

SMILES	GPR151 ag	FBW7 activator	MITF primary	TEAD-YAP block	GPR151 confirm	GPR119 ag
O=C(N/N=C/c1ccc(F)cc1)C(=O)Nc1ccc(Cl)c(Cl)c1	1.7	0.8	3.8	-1.3	.	.
COC(=O)C1=C(C)NC(=S)NC1c1ccccc1OC (centres undefined)	5.6*	0.1	-14.6	2.2	0.0	-4.2
O=C1CC(c2ccc(Cl)cc2)CC2=C1C(c1ccc3c(c1)OCO3)Nc1ccccc1N2 (centres undefined)	-0.6	0.6	19.8	8.2	.	.
O=C(c1coc(=O)c2ccccc12)N1CCN(c2ccccc2F)CC1	0.6	0.1	-3.2	7.9	.	.
O=C1CCCCN1c1cccc(NS(=O)(=O)c2cc(F)ccc2F)c1	7.1*	0.7	11.4	12.4	3.4	6.4
Clc1cccc(-c2cnc3ccc(NCc4ccccn4)nn23)c1	-0.5	-0.2	-11.9	5.0	.	.
CC1CCc2nc(NC(=S)NC(=O)c3ccccc3)sc2C1 (centres undefined)	1.9	0.0	-0.1	-19.8	.	.
CCCNc1nc(Nc2ccc(C)cc2)nc(N2CCCC2)n1	4.9*	0.1	-0.6	5.3	0.2	-5.0
CCN(CC)S(=O)(=O)c1ccc(C(=O)OCC(=O)c2ccc(F)cc2)cc1	0.3	0.1	4.7	9.6	.	.
CN(C)c1ccc(NC2CC(=O)N(c3cccc4ccccc34)C2=O)cc1 (centres undefined)	5.6*	0.4	33.3	5.0	-0.3	3.6
CCOc1ccc(NC2=CC(=O)CCC2)cc1	1.0	-0.1	-3.9	-1.3	.	.
CCN(CC)c1ccc(C(=O)NCCc2ccccc2)cc1	7.0*	0.1	5.8	-46.9	0.3	7.4
Cc1ccc(SCC(=O)Nc2cccc(F)c2)cc1	6.4*	-0.1	-10.3	-56.7	-0.5	-5.5
CN(C)S(=O)(=O)c1ccc(C(=O)OCCCC(=O)c2ccc(F)cc2)cc1	10.5*	0.3	9.6	-4.5	0.7	15.0
C=CCOc1c(Br)cc(CNCCO)cc1OC	6.7*	0.1	-4.8	4.2	-1.2	-2.8
COc1ccccc1CN1CCNC(=O)C1CC(=O)NC1CCC(O)CC1 (centres undefined)	-1.6	0.0	12.4	-0.4	.	.
COc1ccc(-c2nc3c[n+](CC(N)=O)ccn3c2Nc2ccccc2C)cc1	6.7*	0.0	12.6	-7.2	0.5	3.0
Cc1cc(C)cc(C(=O)Nc2ccc3c(c2)CCCN3S(C)(=O)=O)c1	7.7*	-0.1	2.5	-34.0	0.8	11.7
c1cn2cc(Cc3nnc4n3CCCCC4)nc2s1	-0.6	-0.6	4.8	-2.5	.	.
Cc1ccc(N2C(=O)NC(=O)/C(=C\c3cc(C)n(C)c3C)C2=O)cc1	-0.9	0.1	15.2	4.8	.	.
O=C(Nc1cccc(Cl)c1)c1ccc2c(=O)n(C3CCCCC3)c(=S)[nH]c2c1	-0.3	0.1	18.8	8.3	.	.
O=S(=O)(Nc1ccc(Cl)cc1F)c1cnc[nH]1	10.7*	0.1	2.7	-11.4	0.5	12.3
COc1cccc2sc(=NC(=O)c3cccc4ccccc34)n(C)c12	-0.8	0.9	6.7	1.7	.	.
COC(=O)C1CCN(C(=O)CC(C)(C)C)CC1	6.1*	0.3	16.7	-2.5	1.5	3.3
Clc1ccc(CNc2cc3c(cc2Br)OCCO3)cc1	-1.8	0.0	15.7	-2.9	.	.
SMILES	GPR151 ag	FBW7 activator	MITF primary	TEAD-YAP block	GPR151 confirm	GPR119 ag
CCCCN(CC)c1cnn(-c2ccccc2)c(=O)c1N	9.2*	0.2	13.2	-5.2	0.1	-0.9
COc1ccc(OCC(=O)N/N=C/c2cc3c(cc2[N+](=O)[O-])OCO3)cc1	10.2*	-0.1	-1.2	-6.1	-0.4	-14.7
O=C(CN1CCCCC1)NN1C(=O)c2cccc3cccc(c23)C1=O	2.1	0.0	6.3	1.5	.	.
C/C(=N\Nc1ccccn1)c1ccc(-n2ccnc2)cc1	2.8	-0.2	16.0	-15.1	.	.
CC(=O)NCCNC(=O)c1ccc(Br)s1	6.0*	0.0	-1.9	-5.7	-0.8	-3.6
O=C1c2cccnc2C(=O)N1Cc1ccc(S(=O)(=O)N2CCCc3ccccc32)cc1	5.9*	-0.1	6.2	2.3	0.3	-3.0
CC1Cc2cc(S(=O)(=O)CCC(=O)Nc3ccccc3Cl)ccc2N1C(=O)C1CC1 (centres undefined)	5.2*	0.0	1.9	13.9	0.5	1.0
COc1ccccc1C1CC(c2c(O)cc(C)oc2=O)=NCCS1 (centres undefined)	0.7	-0.3	2.1	30.9	.	.
COC(=O)c1nnn(-c2nonc2N)c1CSc1nc2ccc([N+](=O)[O-])cc2[nH]1	-0.8	0.0	-20.5	-0.1	.	.
COC(=O)C1=C(C)NC(=O)/C1=C\c1cc(C)n(-c2cc(Cl)ccc2C)c1C	0.1	0.2	38.6	1.1	.	.
COc1ccc(CNC(=O)COc2ncnc3c(Cl)cc(Cl)cc23)cc1	6.9*	0.0	9.6	6.8	0.4	10.2
Cc1nn(-c2ccc(Nc3ccc(NC(=O)c4cccc(F)c4)cc3)nn2)c(C)c1C	7.6*	0.0	-13.4	-21.9	2.7	14.5
c1ccc(CN2CCN(C3CCN(Cc4cccnc4)CC3)CC2)cc1	2.7	-0.1	38.2	0.3	.	.
CCCCc1ccc(NC(=S)NN2CCOCC2)cc1	4.3	-0.1	-3.1	-22.1	.	.
CCn1c(-c2ccc(Br)o2)n[nH]c1=S	-0.5	0.0	4.3	1.6	.	.
CC(C)(C)c1ccc(-c2nc(-c3ccc(Br)cc3)no2)cc1	-0.9	0.0	-2.7	-10.2	.	.
COc1ccc(C(=O)NC2CC2)cc1OC1CCN(Cc2ccc(F)cc2F)CC1	5.6*	0.0	-9.8	-22.1	0.1	-0.3
CCOC(=O)CCn1c(=O)c2c(nc3n(-c4cccc(C)c4)c(C)cn23)n(C)c1=O	-1.2	0.0	4.5	-3.0	.	.
Cc1c(N2C(=O)c3ccc(Br)cc3C2=O)c(=O)n(-c2ccccc2)n1C	5.2*	-0.1	2.5	-5.0	-0.3	-3.9
CCOc1cc(/C=N/NC(=O)c2cccnc2)cc(Cl)c1O	2.1	-0.2	3.6	4.2	.	.
CC(C)N(C(=O)Cc1csc(NC(=O)Nc2ccc(Cl)cc2)n1)C(C)C	11.2*	0.0	-6.6	4.8	0.4	-10.0
CC1CN=C(N(C)C(=O)Nc2cccc(Cl)c2)S1 (centres undefined)	-0.7	-0.1	2.4	-19.7	.	.
CCC(C)c1ccc(NC(=S)NN2CCOCC2)cc1 (centres undefined)	23.0*	-0.1	20.8	-52.6	0.1	8.6
